Here are results for 13 compounds from PubChem BioAssay (NCI).

Assay in all cases: NCI-60 one-dose screen, 48 h (100 = growth as untreated, 0 = no growth, -100 = all killed)
What all share (settings): 10 µM unless noted

For test [1], the system named is DU-145 prostate.
Test [2] deals with K-562 leukemia.
The subject of test [3] is MALME-3M melanoma.
Test [4] relates to MDA-MB-231 breast.
In test [5] the test system is RXF 393 renal.
Test [6] relates to SF-268 CNS.
The subject of test [7] is SF-295 CNS.
The subject of test [8] is SF-539 CNS.
Test [9] has as its system UACC-257 melanoma.
The subject of test [10] is M14 melanoma.

The panel holds about 83,000 compounds, 20% with a hit somewhere; the sample as a whole holds those more often.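 Cells were grown in 96-well plates and exposed to the test compound at a single concentration for 48 hours; results are reported as percent growth, with values below 10 considered active.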 Unmarked numbers belong to inactive results. Calls of active or inactive are those of the source.

`N#CC(C#N)=C1NC(c2ccccc2)=C(c2ccccc2)C(c2ccccc2Cl)=C1C#N`: the growth in test [1] was 112%; in test [2], 98.1%; in [3], 108%; in [4], 110%; in test [5] it was 121%; in test [6] it was 109%. Besides, the growth in [7] is 101%; in test [8] it was 108%; in test [9], 75%; in [10], 106%.
With `Nc1n[nH]c2cccc(C#Cc3cccc(NC(=O)c4cc(N5CCOCC5)cc(C(F)(F)F)c4)c3)c12`, the growth in test [1] was 64.6%; in test [2], 4.32% (active); in test [3], -18.1% (active); in [4] it was 30%; in test [5], 38.7%; in test [6], 55.8%. Moreover, the growth is 69.1% in test [7], 24.6% in test [8], 45.1% in test [9] and 19.2% in test [10].
For the compound `COc1cccc(NC(=O)Nc2ccc(Oc3ncnc4[nH]c(C)c(C)c34)cc2)c1`, the growth in test [1] is 91.9%; in test [2] it was 83.7%; in test [3], 114%; in test [4], 97.1%; in test [5], 109%; in test [6], 81.3%. The growth is 91.7% in [7], 64.6% in [8], 97.7% in test [9] and 100% in test [10].
Take `COc1ccc(Cl)c([N+](=O)[O-])c1`: the growth was 108% in test [1]; 99.8% in test [2]; 106% in test [3]; 102% in test [4]; 108% in [5]; 104% in [6]. Moreover, the growth in test [7] is 98%; in [8], 91.9%; in test [9], 111%; in [10], 96.3%.
On to `OCCNc1nc(NCCO)nc(Nc2ccc(C3=NN(c4cc(Cl)cc(Cl)c4)C(c4ccc(C(F)(F)F)cc4)C3)cc2)n1` (stereo not given), for which the growth is 22.2% in test [1]; 10.7% in [2]; 29.4% in test [3]; 42.3% in test [4]; -27.2% (active) in test [5]; 41.7% in [6]. In addition, the growth was -15.5% (active) in test [7], 24.3% in [8], 59.4% in test [9] and 36.1% in test [10].
Take `CC1CCCN(CCCCCOc2ccc3oc4ccccc4c(=O)c3c2)C1` (stereo not given): the growth in test [1] is 85.1%; in [2], 17.3%; in test [3], 4.45% (active); in [4], 67.8%; in test [5], 60.8%; in [6] it was 72.5%. Also, the growth in test [7] is 72.9%; in test [8], 77.2%; in test [9] it was -18.8% (active); in [10], 5.02% (active).
As to `C=CCn1c(SCC(=O)Nc2ccc(C(=O)/C=C/c3ccc(Cl)cc3)cc2)nnc1-c1cc(OC)c(OC)c(OC)c1`, the growth is 100% in test [1]; 83.8% in [2]; 115% in test [3]; 80.5% in [4]; 90.8% in test [5]; 87.8% in test [6]. Besides, the growth in [7] is 94.3%; in test [8], 96.4%; in test [9], 95.8%; in [10], 93.9%.
As to `Cc1c(C(=O)Nc2nc3ccccc3[nH]2)cnn1-c1ccccn1`, the growth in test [1] was 112%; in test [2], 93.5%; in [3], 106%; in test [4], 109%; in [5], 105%; in [6] it was 107%. The growth in test [7] was 102%; in test [8], 98.9%; in test [9], 82.4%; in [10], 111%.
As for `CCOCCc1c(O)nc(SC)[nH]c1=O`, the growth in [1] was 107%; in test [2], 112%; in test [3] it was 130%; in test [4], 111%; in [5], 161%; in test [6], 116%. The growth in test [7] is 113%; in [8], 93.7%; in [9], 23.9%; in test [10] it was 98.9%.
`COCCOCCOCc1n(Cc2ccc3ccccc3n2)c2ccccc2[n+]1Cc1ccc2ccccc2n1`: the growth in test [1] is 35.4%; in [2] it was 19.1%; in [3], 5.23% (active); in [4] it was 17.9%; in [5], 66.9%; in [6], 22.7%. Further, the growth is 52.3% in test [7], 26.7% in test [8], -5.39% (active) in test [9] and 26% in test [10].
Consider `Cc1ccn2c3c(c(C(=O)O)c2c1)C(=O)c1ccccc1C3=O`, for which the growth in [1] is -55.7% (active); in test [2], 85.4%; in [3], -62.7% (active); in test [4], 77.2%; in [5], 56.9%; in [6] it was 80.3%. Also, the growth in [7] is 26.9%; in test [8], 65.8%; in [9], 56.4%; in test [10], -43.5% (active).
As to `CCCCCCN1C(=O)CN=C1Nc1ccc2cc3ccc(NC4=NCC(=O)N4CCCCCC)cc3nc2c1`, the growth was 40.5% in [1]; -12.1% (active) in [2]; 71.5% in [3]; 30.7% in test [4]; 11.6% in [5]; 47.5% in test [6]. Besides, the growth in test [7] was 82.7%; in test [8], 76.6%; in [9], 103%; in test [10], 68.2%.
For `[2H]c1nc(Nc2ncc3cc(C(=O)N(C)C)n(C4CCCC4)c3n2)c([2H])c([2H])c1N1C([2H])([2H])C([2H])([2H])NC([2H])([2H])C1([2H])[2H]`, the growth in [1] was 88.4%; in test [2], 53.2%; in test [3], 62.4%; in [4], 51%; in test [5], 62.9%; in [6], 75.3%. Moreover, the growth in test [7] was 72.1%; in test [8], 71.5%; in [9] it was 60%; in test [10] it was 70.7%.
